ZTA counter – blocks Epstein-Barr virus ZTA, an EBNA-1 counter-screen | 0.15% of 320,000 active | ZTA-DNA binding, fluorescence polarization | AID 2234 | inhibition, % at 11 µM; in the data active = inhibition above about 33%
Target sequence (P03206 whole entry, looked up): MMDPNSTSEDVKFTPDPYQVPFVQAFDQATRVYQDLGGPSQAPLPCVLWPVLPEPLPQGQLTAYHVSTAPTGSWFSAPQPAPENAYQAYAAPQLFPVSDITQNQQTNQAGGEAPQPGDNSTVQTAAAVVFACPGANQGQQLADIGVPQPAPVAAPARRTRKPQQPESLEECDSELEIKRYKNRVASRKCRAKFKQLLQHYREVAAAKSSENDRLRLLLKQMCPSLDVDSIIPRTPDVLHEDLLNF
NR1D1 modulator – modulates human Rev-erb alpha binding to DNA; activity, % at 10 µM; AID 1259318; 0.79% of 370,000 active; Rev-erbα–FITC-DNA binding, fluorescence polarization, 90 min; P20393;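 active = activity above about 14%, limit read from the data; passing the limit was not always enough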;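 note: 0% = DMSO wells with 35 nM protein and 100% = DMSO wells with 750 nM protein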
PG9 binder – small molecules binding HIV-1 gp120 antibody PG9 | 0.43% of 360,000 active | TR-FRET gp120-PG9 antibody binding | inhibition, % at 6.7 µM; in the data active = inhibition above about 8.5%
aDG glyco act – increases alpha dystroglycan glycosylation; 0.22% of 360,000 active; Pro5-aDG cells, alpha-DG glycosylation AlphaScreen (IIH6); 0% Pro5, 100% B10-LARGE cell signal; AID 624168; activation, % at 10 µM;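 active = activation of at least 8% versus controls, or a plate z-score of at least 8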;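 note: Pro5 are CHO cells carrying HIG-tagged alpha-DG that lacks glycosylation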
EBNA-1 inhibitor – blocks EBNA-1 binding to DNA; EBNA-1 DNA binding, fluorescence polarization; inhibition, % at 14.8 µM; AID 1950; 0.34% of 300,000 active; in the data active = inhibition above about 28%
NCF1 inh – p47phox (human) inhibition; P14598; p47phox/p22phox peptide binding, fluorescence polarization, 2 h; 0.53% of 220,000 active; inhibition, % at 24.7 µM;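 active = inhibition above about 30%, limit read from the data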;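 note: 0% = p47phox with labelled peptide and 100% = labelled peptide alone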
Target sequence (P14598 whole entry, looked up): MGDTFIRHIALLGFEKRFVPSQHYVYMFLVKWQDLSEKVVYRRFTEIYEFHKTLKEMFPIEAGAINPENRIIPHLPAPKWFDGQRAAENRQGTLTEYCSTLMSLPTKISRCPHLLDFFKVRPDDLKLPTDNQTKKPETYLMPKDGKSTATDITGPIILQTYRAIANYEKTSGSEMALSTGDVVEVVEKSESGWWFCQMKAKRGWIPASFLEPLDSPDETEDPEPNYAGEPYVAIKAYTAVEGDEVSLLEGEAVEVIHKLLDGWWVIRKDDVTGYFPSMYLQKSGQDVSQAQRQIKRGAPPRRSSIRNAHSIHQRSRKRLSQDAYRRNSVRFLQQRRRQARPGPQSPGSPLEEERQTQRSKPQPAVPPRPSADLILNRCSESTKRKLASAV
PG9 binder conf – confirmation of small molecules binding HIV-1 gp120 antibody PG9; shares compounds with PG9 binder; TR-FRET PG9 antibody binding, biochemical; inhibition, % at 6.7 µM; 90% of 1,500 active; in the data active = inhibition above about 9%
PGV04 Ab binding – binds control antibody PGV04 in PG9 binder counter-screen; shares compounds with PG9 binder; TR-FRET PGV04 antibody-gp120 binding, biochemical; inhibition, % at 6.7 µM; 95% of 1,500 active; in the data active = inhibition above about 9.5%
PG9 bind DR – PG9 antibody binding, dose response | AID 651848 | IC50, µM | 95 tested, under 10 active | TR-FRET PG9 antibody-gp120 binding inhibition | shares compounds with PG9 binder; in the data active = IC50 below about 10 µM
PGV04 binding DR – binds control antibody PGV04 in PG9 counter-screen | shares compounds with PG9 binder | TR-FRET binding to control antibody PGV04 | IC50, µM | 20% of 95 active | AID 651937
PG126 DR counter – PG126 binding, dose response counter-screen. TR-FRET binding to antibody PG126, counterscreen. shares compounds with PG9 binder. IC50, µM. AID 651939. 20% of 95 active
* = called active by the depositor; i = inactive; · = not tested or not shown. The list is not random: actives were taken first. Their share in the collection is about 1.9%. Cut-off read from the data, not from the text of the source, unless noted: active = IC50 below about 9 µM; inactive = the rest.

SMILES | ZTA counter | NR1D1 modulator | PG9 binder | aDG glyco act | EBNA-1 inhibitor | NCF1 inh | PG9 binder conf | PGV04 Ab binding | others
Cc1cccc2cc(CN(Cc3ccco3)C(=O)c3ccncc3)c(=O)[nH]c12 | -25 | -1 | 9.3* | 1 | -6 | 1 | 8 | 10*
CC(C)C[C@H](NC1(C(=O)NC2CCCCC2)CCCCC1)C(=O)NCCc1c[nH]c2ccccc12 | · | 5 | · | · | · | · | · | ·
Cc1ccc(CNc2nc3cc(-c4ccccc4)sc3c(=O)n2C)c(C)c1 | · | 6 | 0 | 0 | · | · | · | ·
Cc1cccc(N(C)S(=O)(=O)c2ccc3[nH]cc(C(=O)N4CCOCC4)c(=O)c3c2)c1 | -4 | -1 | 4 | 0 | -6 | -10 | · | ·
CCOC(=O)[C@]12CCCCC/C=C\1N(CCc1ccc(Cl)cc1)C(=O)[C@H]2CC(=O)N1CCCC1 | · | -5 | · | · | · | · | · | ·
c1ccc(-n2c(SCc3cccc4ccccc34)nnc2-c2ccccn2)cc1 | · | -1 | · | · | · | · | · | ·
CCOC(=O)c1ccc(NC(=O)COc2ccc(CNCCO)cc2OCC)cc1 | 9 | -1 | 1 | 1 | 3 | -2 | · | ·
O=C(COC(=O)c1cc2ccccc2oc1=O)Nc1ccc(F)cc1F | 7 | 1 | 15* | 0 | 10 | -10 | 16* | 48*
Cc1cc(C)cc(-c2nnc(SCC(=O)Nc3cc(C)on3)o2)c1 | · | 3 | 14* | 0 | · | · | 22* | 34*
O=C(CSc1ccc2nnc(-c3cccc(F)c3)n2n1)N1CCCc2ccccc21 | 5 | 1 | 9.1* | 0 | -4 | 24 | 18* | 39*
O=C(CSc1n[nH]c(-c2cccs2)n1)NCc1ccc2c(c1)OCO2 | 1 | -2 | 2 | 0 | -14 | -54 | · | ·
O=C1C(=O)N(CCCN2CCOCC2)C(c2ccc(Cl)cc2)/C1=C(\O)c1ccc2c(c1)OCCO2 (stereo not given) | 6 | 0 | 10* | 0 | -4 | · | 23* | 27*
COCCNCCCCOc1ccc(Br)cc1C | 0 | 3 | -1 | 1 | -12 | 15 | · | ·
CSc1ncccc1C(=O)OCC(=O)NCCc1ccccc1 | · | -3 | -1 | 0 | · | · | · | ·
CCOCCCn1c(SCC(=O)Nc2ccc(OC)cc2)nc2ccccc2c1=O | -8 | 4 | 48* | 0 | 4 | · | 48* | 55*
CCOC(=O)c1cc2sccc2n1CC(=O)Nc1ccc(OC)cc1 | -4 | 7 | 12* | 0 | 5 | -9 | 16* | 31*
O=C(c1cc([N+](=O)[O-])ccc1N1CCOCC1)N1CCN(c2ccc([N+](=O)[O-])cc2)CC1 | -14 | 3 | 18* | 0 | -3 | · | 7 | 7 | PG9 bind DR=>67;PGV04 binding DR=>67;PG126 DR counter=>67
O=C(CSc1nnc(-c2c[nH]c3ccccc23)o1)c1ccc(-c2ccccc2)cc1 | 0 | 3 | 18* | 0 | 1 | -2 | 22* | 43*
C=CCN1C(=O)/C(=C2/Sc3ccc(OC)cc3N2C)SC1=Nc1ccccc1 | 0 | -4 | 3 | 0 | -3 | -6 | · | ·
O=C(Nc1nc2c(Br)cc(Br)cc2c(=O)s1)c1ccco1 | 19 | 1 | 30* | 0 | 0 | -6 | 58* | 63*
COc1ccccc1NC(=O)CSc1ccc2nnc(-c3ccncc3)n2n1 | 16 | -6 | -1 | 0 | 0 | -2 | · | ·
Cc1ccccc1NC(=O)CCC(=O)OCC(=O)c1ccc(-c2ccccc2)cc1 | 12 | 0 | 13* | 0 | 14 | -16 | 13* | 24*
CCOC(=O)Cn1cc(CN2C(C(=O)OC)CN(Cc3ccc(Cl)cc3)CCS2(=O)=O)nn1 (stereo not given) | · | -1 | · | · | · | · | · | ·
O=C(COc1ccccc1)Nc1ccc(-c2nnc(-c3ccco3)o2)cc1 | -1 | 6 | 70* | 0 | -8 | 6 | 55* | 72*
O=C(Cc1cccs1)NC1CCCCN(Cc2cccc(Cl)c2)C1=O (stereo not given) | · | 1 | · | · | · | · | · | ·
SMILES | ZTA counter | NR1D1 modulator | PG9 binder | aDG glyco act | EBNA-1 inhibitor | NCF1 inh | PG9 binder conf | PGV04 Ab binding | others
O=C(O)c1cccc(S(=O)(=O)Nc2ccc([N+](=O)[O-])cc2O)c1 | 5 | -3 | 2 | 0 | -4 | -6 | · | ·
CCOc1ccc(N2CC(NC(=O)c3ccc4ccccc4c3)CC2=O)cc1 (stereo not given) | 12 | 16 | 12* | 2 | 0 | · | 12* | 23*
CCC(=O)NCc1csc(-c2cccs2)n1 | -2 | 3 | -1 | 0 | -6 | -6 | · | ·
NS(=O)(=O)c1ccc(NC(=O)COC(=O)c2cn(-c3ccccc3)nc2-c2ccc(F)cc2)cc1 | 1 | 4 | 9.0* | 0 | 11 | -15 | 16* | 24*
COC(=O)c1cc2ccsc2n1CC(=O)Nc1cc(C)cc(C)c1 | 16 | 16 | 33* | 0 | 5 | -17 | 38* | 48*
CC(=O)c1ccc(NC(=O)c2cn(-c3ccccc3)nc2-c2ccncc2)cc1 | -1 | 2 | 1 | 0 | -5 | -13 | · | ·
CN(c1ccc(C(=O)COC(=O)C2CC2)cc1)S(C)(=O)=O | · | 4 | 14* | 0 | · | · | 18* | 20*
CCOC(=O)c1ccccc1NC(=O)C1CCN(c2ncnc3sc(C)c(C)c23)CC1 | 1 | · | · | 0 | -15 | · | · | ·
CCN=C1SC(C(N)=O)CC(=O)N1CC (stereo not given) | 6 | -6 | 9.0* | 2 | 4 | 10 | -1 | 18*
Oc1ccc2[nH]cc(CCc3ccccc3)c2c1-c1ccccc1 | · | 3 | · | · | · | · | · | ·
O=S(=O)(c1ccc(Cl)cc1)N1CCN(c2ncccn2)CC1 | 13 | 5 | 16* | 0 | 3 | -7 | 26* | 32*
CC1CCCCC1C(=O)N1CCC(Oc2cccnc2)CC1 (stereo not given) | · | -5 | · | · | · | · | · | ·
O=C(Nc1ccc(N2C(=O)C3CCCCC3C2=O)cc1Cl)c1cccs1 (stereo not given) | -9 | 8 | 18* | 0 | -3 | -1 | 30* | 46*
CCN1C(=C(C#N)C#N)C=Cc2cc(C)ccc21 | -1 | -3 | 23* | 0 | 5 | 3 | 20* | 31*
CSc1cc(-c2ccccc2)n(Cc2c(Cl)cccc2Cl)c(=O)c1C#N | 0 | 13 | -1 | 0 | 4 | -3 | · | ·
N#Cc1c(-c2cccs2)nc(SCc2ccc(Cl)cc2)[nH]c1=O | · | 0 | 47* | 0 | · | -71 | 50* | 61*
COc1ccccc1NC(=S)NC(C)=O | -9 | 1 | -1 | 0 | -1 | 1 | · | ·

Screens as filed in PubChem BioAssay.
